This is an account of results in ChEMBL document CHEMBL1157539, “Thousands of chemical starting points for antimalarial lead identification” (Nature, 2010).

This assay relates to HepG2. Briefly: GSK_TCMDC: Percent inhibition of human HepG2 cell line. Test compounds present at 10uM. It counts as functional.
For the compound `Cc1cc(N(C)C)nc(Nc2ccc(NC(=O)c3ccc(Br)o3)cc2)n1`, the Inhibition came out at 1%. Compound `CN1CCC(C(=O)N(Cc2ccc(-c3ccc(CNCCc4ccc(S(C)(=O)=O)cc4)cn3)cc2)Cc2cccc(F)c2)CC1.O=C(O)C(F)(F)F` had an Inhibition of 10%. In turn, `CCN(CC)C(=O)C(=O)c1c[nH]c2ccc(Cl)cc12` returned an Inhibition of 1%. The compound `CCCNCc1ccc(-c2ccc(CN(CCOC)C(=O)/C=C/c3ccccc3C)cc2)nc1.O=C(O)C(F)(F)F` displayed an Inhibition of 13%.

For the compound `COc1ccc(Cl)cc1N1CCN(CCCNC(=O)c2ccc(-c3nc4cc(Cl)c(C)cc4[nH]3)c(F)c2)CC1`, the Inhibition turned out to be 0%.

On to `Cc1cc(C(F)(F)F)n2nc(C(=O)N(C)Cc3cncn3Cc3ccc(F)cc3)cc2n1`, for which the Inhibition worked out at 0%.

As for `CCN(CC)Cc1cc(NC(=O)c2ccccc2O)ccc1Oc1ccc(Cl)cc1.Cl`, the Inhibition is 32%. `CC(C)(C)c1ccc(CN2CCCCC(NC(=O)c3cc(-c4ccccc4F)cs3)C2)cc1.O=C(O)C(F)(F)F` (stereo not drawn) had an Inhibition of 6%.

Consider `CCCN1CCC(c2c[nH]c3ccc(NC(=O)Nc4cccc(Cl)c4Cl)cc23)CC1`, for which the Inhibition amounted to 30%. As to `CC(=O)N1c2ccccc2C(C)=CC1(C)C`, the Inhibition is given as 3%.

Compound `Cc1nc(-c2ccc(-c3ccc(C(=O)Nc4ccc(C(C)C)c(OCCN(C)C)c4)cc3)c(C)c2)no1.O=C(O)C(=O)O` yielded an Inhibition of 49%. Take `FC(F)(F)c1ccc2[nH]c(-c3ccc(-c4cccc(CN5CCN(CCN6CCOCC6)CC5)c4)cc3)nc2c1.O=C(O)C(F)(F)F`: the Inhibition amounted to 47%. For the compound `COc1cc2nc(N3CCC(CNC(=O)c4ccc(-c5ccc(C(=O)N(C)C)cc5OCCO)cc4)CC3)nc(N)c2cc1OC`, the Inhibition was found to be 0%.
